# According to PubChem BioAssay (EPA / NIEHS):
# Results filed as inconclusive are left out. Calls of active or inactive are those of the source. The calls were made as follows, unless noted: active = hit-call score of the fitted dose curve at least 0.9, where 1 is the maximum; inactive = score below 0.9.
# What was measured:
# [1] = biological target: human Thyroid Receptor alpha (THRa1), THRA (gene 7067) (UniProt P10827); test: ATG_THRa1_TRANS: Attagene TRANS-FACTORIAL HepG2 Assay for human Thyroid Receptor alpha (THRa1) (AID 2283014; active = hit-call score of the fitted dose curve at least 0.9, where 1 is the maximum)
# human Thyroid Receptor alpha (THRa1), THRA (gene 7067), sequence (P10827 whole entry, looked up, the tested form may be a part): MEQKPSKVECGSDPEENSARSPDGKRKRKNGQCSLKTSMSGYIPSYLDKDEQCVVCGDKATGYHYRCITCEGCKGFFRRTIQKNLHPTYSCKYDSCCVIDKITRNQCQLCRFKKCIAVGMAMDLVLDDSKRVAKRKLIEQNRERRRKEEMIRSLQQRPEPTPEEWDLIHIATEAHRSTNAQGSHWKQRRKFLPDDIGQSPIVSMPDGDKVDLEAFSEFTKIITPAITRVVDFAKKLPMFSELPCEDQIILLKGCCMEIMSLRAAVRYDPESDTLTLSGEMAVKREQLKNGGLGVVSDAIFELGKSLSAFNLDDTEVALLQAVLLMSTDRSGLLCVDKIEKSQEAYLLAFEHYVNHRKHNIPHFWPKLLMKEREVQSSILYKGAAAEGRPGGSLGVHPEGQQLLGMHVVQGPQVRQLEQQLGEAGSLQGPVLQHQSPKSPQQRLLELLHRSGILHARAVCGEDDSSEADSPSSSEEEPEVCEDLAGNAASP
# Procedure, shortened: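 First, HepG2 cells receive multiple GAL4-UAS reporter units and the chimeric receptor. They are then dosed for 24 h, after which RNA is reverse-transcribed, amplified, labelled, HpaI-cut and sized by capillary electrophoresis; gain relative to DMSO is scored.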
# [2] = read-out: E-selectin (Homo sapiens) (UniProt P16581); test: BSK_3C_Eselectin: BioMAP Diversity Plus: 3C Assay for Eselectin Biomarker Activity (AID 2283015); conditions: primary human endothelial cells (HUVEC); actives raise or lower the signal;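 as to outcome: cell surface E-selectin protein quantified by ELISA 24 h after dosing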
# Procedure, shortened: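 Human vascular endothelium from umbilical vein is exposed to test chemicals for 24 h. E-selectin levels are read by ELISA and compared with DMSO controls.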
# [3] = read-out: Interleukin-1 alpha (IL1a), IL1A (gene 3552); test: BSK_BE3C_IL1a: BioMAP Diversity Plus: BE3C Assay for Interleukin-1 alpha (IL1a) Biomarker Activity (AID 2283016); conditions: primary human bronchial epithelial cells; actives raise or lower the signal
# Procedure, shortened: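 IL-1a measured by ELISA after 24 h treatment of human primary bronchial epithelial cells, with gain or loss of signal fitted versus DMSO. Parallel cultures stained with SRB gauge overt cytotoxicity.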
# [4] = read-out: Monocyte Chemoattractant Protein-1 (MCP1), CCL2 (gene 6347); test: BSK_3C_MCP1: BioMAP Diversity Plus: 3C Assay for Monocyte Chemoattractant Protein-1 (MCP1) Biomarker Activity (AID 2283017); conditions: primary human endothelial cells (HUVEC); actives raise or lower the signal
# Procedure, shortened: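 Endothelial cells from human umbilical vein are dosed with chemical, cultured 24 h, then assayed for MCP-1 by ELISA; both increases and decreases are modelled against DMSO controls.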
# [5] = read-out: Monocyte Chemoattractant Protein-1 (MCP1), CCL2 (gene 6347); test: BSK_4H_MCP1: BioMAP Diversity Plus: 4H Assay for Monocyte Chemoattractant Protein-1 (MCP1) Biomarker Activity (AID 2283018); conditions: primary human endothelial cells (HUVEC); actives raise or lower the signal
# Procedure, shortened: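 ELISA of MCP-1 (CCL2) 24 h after chemical dosing of HUVEC in the BioMAP 4H system. Gain or loss versus DMSO fitted; parallel SRB staining (560 nm) tracked overt cytotoxicity.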
# [6] = read-out: Human Leukocyte Antigen - DR isotype (HLADR), HLA-DRA (gene 3122); test: BSK_3C_HLADR: BioMAP Diversity Plus: 3C Assay for Human Leukocyte Antigen - DR isotype (HLADR) Biomarker Activity (AID 2283019); conditions: primary human endothelial cells (HUVEC); actives raise or lower the signal;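 as to outcome: ELISA of cell-surface HLA-DR on HUVEC 24 h after dosing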
# Procedure, shortened: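 Endothelial cells from human umbilical vein are treated with test chemical; after 24 h, HLA-DR levels are measured by ELISA. Data are fitted in both directions using DMSO as the baseline.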
# [7] = read-out: Monokine induced gamma interferon (MIG), CXCL9 (gene 4283); test: BSK_3C_MIG: BioMAP Diversity Plus: 3C Assay for Monokine induced gamma interferon (MIG) Biomarker Activity (AID 2283021); conditions: primary human endothelial cells (HUVEC); actives raise or lower the signal;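 as to AC50: MIG protein level measured by immunoassay in the treated endothelial cultures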
# Procedure, shortened: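 ELISA measurement of MIG in human umbilical vein endothelial cells 24 h after treatment. Cytotoxicity tracked by SRB staining in parallel cultures; gain or loss of signal fitted relative to DMSO.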
# [8] = BSK_3C_SRB: Viability Assessment in the BioMAP Diversity Plus: 3C Assay (AID 2283023); conditions: primary human endothelial cells (HUVEC);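 also: cells read 24 h after compound dosing; fitted both ways against DMSO so a hit may be signal rise or drop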
# Procedure, shortened: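 Cells were dosed with chemical, cultured 24 h, fixed with 10% TCA, stained with 0.1% SRB and read at 560 nm. Human umbilical vein endothelium was used; DMSO served as negative control and baseline.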
# [9] = read-out: Matrix Metallopeptidase 1 (MMP1), MMP1 (gene 4312); test: BSK_BE3C_MMP1: BioMAP Diversity Plus: BE3C Assay for Matrix Metallopeptidase 1 (MMP1) Biomarker Activity (AID 2283024); conditions: primary human bronchial epithelial cells; actives raise or lower the signal
# Procedure, shortened: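 ELISA measurement of MMP-1 after 24 h compound exposure of primary human bronchial epithelial cells. Changes in either direction fitted relative to DMSO; parallel SRB staining checked overt cytotoxicity.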
# [10] = BSK_3C_Vis: BioMAP Diversity Plus: 3C Assay for Morphology Visualization (AID 2283025); conditions: primary human endothelial cells (HUVEC);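 also: fitted both ways so gain or loss versus DMSO counts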;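 as to AC50: light microscopy image of cell morphology used as background control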
# Procedure, shortened: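 Light-microscopy visualization of HUVEC cultures at 24 h post-treatment, with DMSO as baseline for bidirectional fitting.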
# [11] = read-out: Pselectin, SELP (gene 6403); test: BSK_4H_Pselectin: BioMAP Diversity Plus: 4H Assay for Pselectin Biomarker Activity (AID 2283026); conditions: primary human endothelial cells (HUVEC); actives raise or lower the signal
# Procedure, shortened: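 ELISA of surface P-selectin on HUVEC, 24 h after dosing, with parallel SRB staining (0.1% after 10% TCA fixation, 560 nm) for overt cytotoxicity. Activity fitted in both directions relative to DMSO.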
# [12] = read-out: Thrombomodulin, THBD (gene 7056); test: BSK_3C_Thrombomodulin: BioMAP Diversity Plus: 3C Assay for Thrombomodulin Biomarker Activity (AID 2283029); conditions: primary human endothelial cells (HUVEC); actives raise or lower the signal
# Procedure, shortened: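 ELISA measurement of thrombomodulin on HUVEC surface 24 h after chemical dosing; activity fitted in both directions relative to DMSO vehicle.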
# [13] = read-out: Urokinase-type plasminogen activator receptor (uPAR), PLAUR (gene 5329); test: BSK_4H_uPAR: BioMAP Diversity Plus: 4H Assay for Urokinase-type plasminogen activator receptor (uPAR) Biomarker Activity (AID 2283030); conditions: primary human endothelial cells (HUVEC); actives raise or lower the signal
# Procedure, shortened: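 Chemicals are dosed onto human vascular endothelial primary cells (umbilical vein). After 24 h, uPAR is read by ELISA. Gain or loss of signal is fitted relative to DMSO.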
# [14] = biological target: human Retinoid X Receptor beta (RXRb), RXRB (gene 6257) (UniProt P28702); test: ATG_RXRb_TRANS: Attagene TRANS-FACTORIAL HepG2 Assay for human Retinoid X Receptor beta (RXRb) (AID 2283013; active = hit-call score of the fitted dose curve at least 0.9, where 1 is the maximum)
# human Retinoid X Receptor beta (RXRb), RXRB (gene 6257), sequence (P28702 whole entry, looked up, the tested form may be a part): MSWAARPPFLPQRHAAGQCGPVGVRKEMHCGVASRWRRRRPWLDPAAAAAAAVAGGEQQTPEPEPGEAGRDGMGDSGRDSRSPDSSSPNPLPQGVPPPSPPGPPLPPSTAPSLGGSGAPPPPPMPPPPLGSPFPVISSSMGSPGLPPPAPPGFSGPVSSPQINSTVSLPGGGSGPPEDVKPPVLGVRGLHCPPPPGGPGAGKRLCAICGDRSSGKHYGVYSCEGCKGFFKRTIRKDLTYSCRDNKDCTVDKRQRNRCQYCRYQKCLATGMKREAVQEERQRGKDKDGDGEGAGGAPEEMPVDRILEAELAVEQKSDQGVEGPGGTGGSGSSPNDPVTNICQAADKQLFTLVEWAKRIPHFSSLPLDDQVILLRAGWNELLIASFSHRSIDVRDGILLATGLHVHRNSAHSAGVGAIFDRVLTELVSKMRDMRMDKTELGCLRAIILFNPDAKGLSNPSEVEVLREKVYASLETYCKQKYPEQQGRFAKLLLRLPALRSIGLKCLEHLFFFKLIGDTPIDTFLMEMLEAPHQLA
# Procedure, shortened: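 Readout is reporter transcript induction after 24 h dosing. It is measured by RT-PCR of total RNA followed by fluorescent capillary electrophoresis. HepG2 liver cells carry transfected multiple reporter units driven by an exogenous RXRb-Gal4 fusion; activity is relative to DMSO.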
# [15] = read-out: Interleukin-8 (IL8), CXCL8 (gene 3576); test: BSK_3C_IL8: BioMAP Diversity Plus: 3C Assay for Interleukin-8 (IL8) Biomarker Activity (AID 2283020); conditions: primary human endothelial cells (HUVEC); actives raise or lower the signal
# Procedure, shortened: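 IL-8 was measured by ELISA in HUVEC cultures 24 h after chemical dosing, with gain or loss of signal fitted relative to DMSO. Parallel SRB total-protein staining tracked overt cytotoxicity.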
# [16] = biological target: human Vitamin D Receptor (VDR), VDR (gene 7421) (UniProt P11473); test: ATG_VDR_TRANS: Attagene TRANS-FACTORIAL HepG2 Assay for human Vitamin D Receptor (VDR) (AID 2283022; active = hit-call score of the fitted dose curve at least 0.9, where 1 is the maximum)
# human Vitamin D Receptor (VDR), VDR (gene 7421), sequence (P11473 whole entry, looked up, the tested form may be a part): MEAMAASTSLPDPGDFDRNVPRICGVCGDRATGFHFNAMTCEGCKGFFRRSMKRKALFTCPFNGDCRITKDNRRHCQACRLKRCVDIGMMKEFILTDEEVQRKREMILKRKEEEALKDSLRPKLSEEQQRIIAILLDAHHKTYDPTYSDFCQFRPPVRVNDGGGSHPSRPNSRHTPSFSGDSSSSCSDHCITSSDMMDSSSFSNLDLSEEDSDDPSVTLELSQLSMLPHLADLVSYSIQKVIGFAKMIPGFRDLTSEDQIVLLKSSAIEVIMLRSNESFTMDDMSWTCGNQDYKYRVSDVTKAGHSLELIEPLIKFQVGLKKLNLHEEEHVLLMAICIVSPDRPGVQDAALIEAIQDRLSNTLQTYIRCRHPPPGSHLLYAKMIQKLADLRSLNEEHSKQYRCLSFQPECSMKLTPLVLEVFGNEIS
# Procedure, shortened: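 Fluorescence of labelled reporter cDNA fragments, resolved by capillary electrophoresis, gives mRNA induction after 24 h treatment of HepG2 cells carrying transfected Gal4-fusion reporter units. Activity is fitted in the positive direction with DMSO as baseline.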
# [17] = BSK_BE3C_SRB: Viability Assessment in the BioMAP Diversity Plus: BE3C Assay (AID 2283028); conditions: primary human bronchial epithelial cells
# Procedure, shortened: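 Overt cytotoxicity was assessed as total protein in confluent human primary bronchial epithelial cultures 24 h after chemical addition, using 0.1% sulforhodamine B staining read at 560 nm.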
# [18] = biological target: Retinoic acid receptor RXR-alpha (Homo sapiens) (UniProt P19793); test: ATG_RXRa_TRANS: Attagene TRANS-FACTORIAL HepG2 Assay for human Retinoid X Receptor alpha (RXRa) (AID 2283012; active = hit-call score of the fitted dose curve at least 0.9, where 1 is the maximum)
# Retinoic acid receptor RXR-alpha (Homo sapiens), sequence (P19793 whole entry, looked up, the tested form may be a part): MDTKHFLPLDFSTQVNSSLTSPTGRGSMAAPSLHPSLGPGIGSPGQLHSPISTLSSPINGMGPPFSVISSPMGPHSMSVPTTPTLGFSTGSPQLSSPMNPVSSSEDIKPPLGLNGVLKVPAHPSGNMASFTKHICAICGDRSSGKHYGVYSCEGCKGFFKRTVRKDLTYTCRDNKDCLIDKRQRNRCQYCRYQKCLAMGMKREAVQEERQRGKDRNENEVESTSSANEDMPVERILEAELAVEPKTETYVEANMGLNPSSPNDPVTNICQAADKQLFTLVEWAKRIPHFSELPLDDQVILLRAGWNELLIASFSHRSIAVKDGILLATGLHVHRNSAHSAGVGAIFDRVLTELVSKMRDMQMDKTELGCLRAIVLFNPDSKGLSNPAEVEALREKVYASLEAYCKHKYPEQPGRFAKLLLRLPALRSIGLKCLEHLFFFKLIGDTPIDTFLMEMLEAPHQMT
# Procedure, shortened: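 TRANS format reporting activity of exogenous RXRa-Gal4 chimera in transiently transfected HepG2, 24 h exposure. Reporter transcripts quantified by RT-PCR with capillary electrophoresis, with gain of signal scored relative to DMSO.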
# [19] = BSK_4H_SRB: Viability Assessment in the BioMAP Diversity Plus: 4H Assay (AID 2283027); conditions: primary human endothelial cells (HUVEC);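 also: cells exposed to compound for 24 h before staining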;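 as to AC50: curves fitted both ways versus DMSO so AC50 may be loss or gain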
# Procedure, shortened: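 Cytotoxicity readout: sulforhodamine B (0.1%) staining of total protein after 10% TCA fixation, measured at 560 nm in human umbilical vein endothelium at 24 h. DMSO set the baseline; fitting was bidirectional.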
# E-selectin (Homo sapiens), sequence (P16581 whole entry, looked up): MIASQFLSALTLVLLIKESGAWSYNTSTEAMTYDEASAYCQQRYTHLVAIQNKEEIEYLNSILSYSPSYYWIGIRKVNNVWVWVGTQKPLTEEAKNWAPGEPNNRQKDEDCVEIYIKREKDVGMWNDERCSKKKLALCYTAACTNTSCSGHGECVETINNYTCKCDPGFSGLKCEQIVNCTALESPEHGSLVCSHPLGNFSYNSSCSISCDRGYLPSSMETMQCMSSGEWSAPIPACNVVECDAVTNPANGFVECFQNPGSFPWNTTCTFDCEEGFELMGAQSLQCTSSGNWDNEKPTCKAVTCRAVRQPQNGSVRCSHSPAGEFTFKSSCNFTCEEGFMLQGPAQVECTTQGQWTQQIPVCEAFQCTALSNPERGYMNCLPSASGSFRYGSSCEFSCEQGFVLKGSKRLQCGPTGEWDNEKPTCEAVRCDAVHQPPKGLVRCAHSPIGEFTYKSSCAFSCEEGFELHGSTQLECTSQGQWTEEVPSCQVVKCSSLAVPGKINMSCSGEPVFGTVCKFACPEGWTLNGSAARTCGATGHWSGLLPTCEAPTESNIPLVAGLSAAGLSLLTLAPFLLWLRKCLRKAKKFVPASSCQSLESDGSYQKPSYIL
structure (smiles),measurement,setting,value
Nn1cnnc1,outcome,[1],inactive
same,outcome,[2],inactive
same,outcome,[3],inactive
same,outcome,[4],inactive
same,outcome,[5],inactive
same,outcome,[6],inactive
same,outcome,[7],inactive
same,outcome,[8],inactive
same,outcome,[9],inactive
same,outcome,[10],inactive
same,outcome,[11],inactive
same,outcome,[12],inactive
same,outcome,[13],inactive
CCSC(=O)N(CC)C1CCCCC1,outcome,[14],inactive
same,outcome,[2],inactive
same,outcome,[3],inactive
same,outcome,[4],inactive
same,outcome,[5],inactive
same,outcome,[6],inactive
same,outcome,[15],inactive
same,outcome,[7],inactive
same,outcome,[16],inactive
same,outcome,[8],inactive
same,outcome,[9],inactive
same,outcome,[10],inactive
same,outcome,[11],inactive
same,outcome,[17],inactive
same,outcome,[12],inactive
same,outcome,[13],inactive
CO/C=C(/C(=O)OC)c1ccccc1COc1cccc(C(F)(F)F)n1,outcome,[18],inactive
same,AC50,[14],13.2 µM (active)
same,outcome,[1],inactive
same,AC50,[2],7.64 µM (active)
same,outcome,[3],inactive
same,AC50,[4],7.3 µM (active)
same,outcome,[5],inactive
same,AC50,[6],9.84 µM (active)
same,outcome,[7],inactive
same,outcome,[16],inactive
same,AC50,[8],20 µM (active)
same,outcome,[9],inactive
same,outcome,[10],inactive
same,outcome,[11],inactive
same,outcome,[12],inactive
same,outcome,[13],inactive
ClC(Cl)=C(c1ccc(Cl)cc1)c1ccc(Cl)cc1,outcome,[18],inactive
same,AC50,[14],17.5 µM (active) [middle of 4 runs]
same,outcome,[1],inactive
same,AC50,[2],30.7 µM (active)
same,outcome,[3],inactive
same,AC50,[5],20 µM (active)
same,AC50,[6],30.5 µM (active)
same,AC50,[7],35 µM (active)
same,outcome,[16],inactive
same,AC50,[8],29.2 µM (active)
same,AC50,[9],25.2 µM (active)
same,AC50,[10],37.3 µM (active)
same,AC50,[11],31.3 µM (active)
same,AC50,[19],30.6 µM (active)
same,outcome,[12],inactive
same,AC50,[13],32.8 µM (active)
CC#Cc1cc(C)nc(Nc2ccccc2)n1,outcome,[18],inactive
same,AC50,[14],61.7 µM (active)
same,outcome,[2],inactive
same,outcome,[3],inactive
same,outcome,[4],inactive
same,outcome,[5],inactive
same,outcome,[6],inactive
same,outcome,[15],inactive
same,outcome,[7],inactive
same,outcome,[16],inactive
same,outcome,[8],inactive
same,outcome,[9],inactive
same,outcome,[10],inactive
same,outcome,[11],inactive
same,outcome,[12],inactive
same,outcome,[13],inactive
Cc1ccccc1[N+](=O)[O-],outcome,[2],inactive
same,outcome,[3],inactive
same,outcome,[4],inactive
same,outcome,[5],inactive
same,outcome,[6],inactive
same,outcome,[7],inactive
same,outcome,[16],inactive
same,outcome,[8],inactive
same,outcome,[9],inactive
same,outcome,[10],inactive
same,outcome,[11],inactive
same,outcome,[19],inactive
same,outcome,[17],inactive
same,outcome,[12],inactive
same,outcome,[13],inactive
O=C(O)C(F)(F)C(F)(F)C(F)(F)C(F)(F)C(F)(F)F,outcome,[14],inactive
same,outcome,[2],inactive
same,outcome,[3],inactive
same,outcome,[4],inactive
same,outcome,[5],inactive
same,outcome,[6],inactive
same,outcome,[7],inactive
same,outcome,[8],inactive
same,outcome,[9],inactive
same,outcome,[10],inactive
same,outcome,[11],inactive
same,outcome,[19],inactive
same,outcome,[12],inactive
same,outcome,[13],inactive
O=C(N[C@H]1CN2CCC1CC2)c1cc2ccoc2cn1,outcome,[14],inactive
same,outcome,[2],inactive
same,outcome,[3],inactive
same,outcome,[4],inactive
same,outcome,[5],inactive
same,outcome,[6],inactive
same,outcome,[15],inactive
same,outcome,[7],inactive
same,outcome,[16],inactive
same,outcome,[8],inactive
same,outcome,[9],inactive
same,outcome,[10],inactive
same,outcome,[11],inactive
same,outcome,[12],inactive
same,outcome,[13],inactive
